Results published in PubChem BioAssay (NCATS).
Inconclusive results are not listed. Activity calls are given as the source filed them. The call rests on the fitted dose curve; in most records, active means well fitted curve in the direction sought with a large enough effect; inconclusive means small, poorly fitted or top-dose-only effect, or another doubt; inactive means no such curve, though single readings can be large; an effect the other way counts as inactive or inconclusive.

Key:
CRL-7250 = normal cell line; assay: Cytotoxic Profiling of Annotated Libraries Using Quantitative High-Throughput Screening (AID 1296008); settings: Five cell lines viability, CellTiter-Glo ATP luminescence, 48-72 h; max response: active compounds read low; further: nearly all actives have a fitted effect of over 60% in size; on max response: on the % scale 0 is the no-effect control and ±100 the full control effect
Method in brief: (§1)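 Cells exposed to compounds for 48 or 72 hr at 37 degrees Celsius. Viability read as ATP-coupled luminescence with CellTiter-Glo after 10 min at room temperature.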

HEK293 = assay: as above; settings: Five cell lines viability, CellTiter-Glo ATP luminescence, 48-72 h; max response: active compounds read low
Method in brief: as §1

HaCat [1] = assay: as above; settings: Five cell lines viability, CellTiter-Glo ATP luminescence, 48-72 h; max response: active compounds read low
Method in brief: as §1

KB-3-1 = assay: as above; settings: Five cell lines viability, CellTiter-Glo ATP luminescence, 48-72 h; max response: active compounds read low
Method in brief: as §1

NIH3T3 = assay: as above; settings: Five cell lines viability, CellTiter-Glo ATP luminescence, 48-72 h; max response: active compounds read low
Method in brief: as §1

HACAT [2] = assay: qHTS assay to identify novel small-molecules to repurpose for Merkel cell carcinoma treatment (AID 1296009); settings: MCC and control cell lines, CellTiter-Glo viability, 72 h; at 44.8 µM (top of the series) unless noted; further: nearly all actives have a fitted effect of over 60% in size
Method in brief: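 CellTiter-Glo luminescence after 72 hr compound exposure at 37 degree celsius gave cell viability. Libraries NPC and MIPE were run as 8- and 11-point dose responses; RLUs normalized to DMSO (negative) and no-cell (cytotoxicity) controls.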

C33A = assay: Primary qHTS to identify gynecologic anti-cancer compounds using libraries of approved drugs and bioactive compounds (AID 1345084); settings: Gynecologic cancer cell panel viability, ATPlite luminescence, 48 h; series mostly up to 57.5 µM; further: on the % scale 0 is the no-effect control and ±100 the full control effect; nearly all actives have a fitted effect of over 55% in size
Method in brief: (§2)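 Cells, 1,000 per well, plated 16 h, then exposed 48 h at 37 C to compounds. Viability by ATPlite luminescence after 15 min at room temperature.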

CAOV3 = assay: as above; settings: Gynecologic cancer cell panel viability, ATPlite luminescence, 48 h; series mostly up to 57.5 µM
Method in brief: as §2

CASKI = assay: as above; settings: Gynecologic cancer cell panel viability, ATPlite luminescence, 48 h; series mostly up to 57.5 µM
Method in brief: as §2

Es-2 = assay: as above; settings: Gynecologic cancer cell panel viability, ATPlite luminescence, 48 h; series mostly up to 57.5 µM
Method in brief: as §2

HeLa = assay: as above; settings: Gynecologic cancer cell panel viability, ATPlite luminescence, 48 h; series mostly up to 57.5 µM
Method in brief: as §2

Hek293T = assay: as above; settings: Gynecologic cancer cell panel viability, ATPlite luminescence, 48 h, control line for the selectivity index; series mostly up to 57.5 µM
Method in brief: as §2

JEG-3 = assay: as above; settings: Gynecologic cancer cell panel viability, ATPlite luminescence, 48 h; series mostly up to 57.5 µM
Method in brief: as §2

OV90 = assay: as above; settings: Gynecologic cancer cell panel viability, ATPlite luminescence, 48 h; series mostly up to 57.5 µM
Method in brief: as §2

CC[C@@H](C)[C@H](N)C(=O)N1Cc2ccccc2C1
inactive: max response (CRL-7250) -11.3% | max response (HEK293) -17.7% | outcome (HaCat [1]) | max response (KB-3-1) -3.64% | max response (NIH3T3) 0.412% | outcome (HACAT [2]) | Potency (C33A) | Potency (CAOV3) | outcome (CASKI) | Potency (Es-2) | Potency (HeLa) | Potency (Hek293T) | Potency (JEG-3) | Potency (OV90)

C[C@@H](CC[C@@H]1[C@@]2(C)CCCC(C)(C)C2CC[C@@]1(C)O)CC(=O)O (some centres undefined)
inactive: outcome (CRL-7250) | max response (HEK293) -2.2% | outcome (HaCat [1]) | outcome (KB-3-1) | max response (NIH3T3) 0.858% | outcome (HACAT [2]) | Potency (C33A) | Potency (CAOV3) | outcome (CASKI) | Potency (Es-2) | Potency (HeLa) | Potency (Hek293T) | Potency (JEG-3) | Potency (OV90)

COc1ccc(S(=O)(=O)Nc2nc(-c3cccc([N+](=O)[O-])c3)cs2)cc1OC
inactive: max response (CRL-7250) -1.12% | max response (HEK293) 2.2% | outcome (HaCat [1]) | max response (KB-3-1) 6.48% | outcome (NIH3T3) | outcome (HACAT [2]) | Potency (C33A) | Potency (CAOV3) | outcome (CASKI) | Potency (Es-2) | Potency (HeLa) | Potency (Hek293T) | Potency (JEG-3) | Potency (OV90)

COc1cc(O)c(C(=O)O)c(CCc2ccccc2)c1
inactive: max response (CRL-7250) -1.14% | max response (HEK293) -6.57% | outcome (HaCat [1]) | max response (KB-3-1) 9.04% | max response (NIH3T3) -0.163% | outcome (HACAT [2]) | Potency (C33A) | Potency (CAOV3) | outcome (CASKI) | Potency (Es-2) | Potency (HeLa) | Potency (Hek293T) | Potency (JEG-3) | Potency (OV90)

COC(=O)C1=CO[C@@H](O[C@@H]2O[C@H](CO)[C@@H](O)[C@H](O)[C@H]2O)[C@H]2[C@@H]1[C@H](O)C[C@]2(C)O
inactive: outcome (CRL-7250) | max response (HEK293) -1.47% | outcome (HaCat [1]) | outcome (KB-3-1) | max response (NIH3T3) -11.4% | outcome (HACAT [2]) inactive [at 17.4 µM] | Potency (C33A) | Potency (CAOV3) | outcome (CASKI) | Potency (Es-2) | Potency (HeLa) | Potency (Hek293T) | Potency (JEG-3) | Potency (OV90)

CC(C)=CCC[C@](C)(O[C@@H]1O[C@H](CO[C@@H]2O[C@@H](CO)[C@H](O)[C@H]2O)[C@@H](O)[C@H](O)[C@H]1O)[C@H]1CC[C@]2(C)[C@@H]1[C@H](O)C[C@@H]1[C@@]3(C)CC[C@H](O[C@@H]4O[C@H](CO)[C@@H](O)[C@H](O)[C@H]4O[C@@H]4O[C@H](CO)[C@@H](O)[C@H](O)[C@H]4O)C(C)(C)[C@@H]3CC[C@]12C
inactive: max response (CRL-7250) 2.09% | max response (HEK293) -3.56% | outcome (HaCat [1]) | outcome (KB-3-1) | max response (NIH3T3) -28.7% | outcome (HACAT [2]) inactive [at 17.4 µM] | Potency (C33A) | Potency (CAOV3) | outcome (CASKI) | Potency (Es-2) | Potency (HeLa) | Potency (Hek293T) | Potency (JEG-3) | Potency (OV90)

O=C(/C=C/c1ccc(O)cc1)OC[C@@]1(O)C=C[C@@H]2C(C(=O)O)=CO[C@@H](O[C@@H]3O[C@H](CO)[C@@H](O)[C@H](O)[C@H]3O)[C@@H]21
inactive: max response (CRL-7250) -3.16% | max response (HEK293) -5.68% | outcome (HaCat [1]) | outcome (KB-3-1) | max response (NIH3T3) 2.82% | outcome (HACAT [2]) inactive [at 17.4 µM] | Potency (C33A) | Potency (CAOV3) | outcome (CASKI) | Potency (Es-2) | Potency (HeLa) | Potency (Hek293T) | Potency (JEG-3) | Potency (OV90)

O=C(Nc1ccc(N2CCC(C(=O)N3CCOCC3)CC2)cc1)c1cnc(Oc2ccccc2)nc1
inactive: max response (CRL-7250) -3.51% | max response (HEK293) -17.8% | outcome (HaCat [1]) | max response (KB-3-1) -6.22% | max response (NIH3T3) -17.6% | outcome (HACAT [2]) | Potency (C33A) | Potency (CAOV3) | outcome (CASKI) | Potency (Es-2) | Potency (HeLa) | Potency (Hek293T) | Potency (JEG-3) | Potency (OV90)

COC(=O)C1=C[C@@H](O)[C@@H](O)[C@H](O[C@@H]2O[C@H](CO)[C@@H](O)[C@H](O)[C@H]2OC(=O)/C=C/c2ccccc2)C1
inactive: max response (CRL-7250) -2.62% | max response (HEK293) -6.26% | outcome (HaCat [1]) | max response (KB-3-1) -5.3% | max response (NIH3T3) -1.73% | outcome (HACAT [2]) inactive [at 17.4 µM] | Potency (C33A) | Potency (CAOV3) | outcome (CASKI) | Potency (Es-2) | Potency (HeLa) | Potency (Hek293T) | Potency (JEG-3) | Potency (OV90)

C=C1CC23CC(=O)C4C(CO)(CO)CCCC4(C)C2CCC1C3 (centres undefined)
inactive: outcome (CRL-7250) | max response (HEK293) 2.8% | outcome (HaCat [1]) | outcome (KB-3-1) | max response (NIH3T3) -8.41% | outcome (HACAT [2]) | Potency (C33A) | Potency (CAOV3) | outcome (CASKI) | Potency (Es-2) | Potency (HeLa) | Potency (Hek293T) | Potency (JEG-3) | Potency (OV90)

C[C@@H]1O[C@@H](O[C@H]2[C@H](O[C@H]3[C@H](O[C@H]4CC[C@@]5(C)C(CC[C@]6(C)C5CC=C5[C@@H]7CC(C)(C)C[C@@H](O)[C@]7(C)CC[C@]56C)C4(C)C)O[C@H](C(=O)O)[C@@H](O)[C@@H]3O)O[C@H](C(=O)O)[C@H](O)[C@@H]2O)[C@H](O)[C@H](O)[C@H]1O (some centres undefined)
inactive: max response (CRL-7250) -7.66% | max response (HEK293) -8.11% | outcome (HaCat [1]) | outcome (KB-3-1) | max response (NIH3T3) 0.708% | outcome (HACAT [2]) inactive [at 9.27 µM] | activity change, negative = cytotoxicity (C33A) -4.31% [at 11.6 µM] | activity change, negative = cytotoxicity (CAOV3) -1.54% [at 11.6 µM] | activity change, negative = cytotoxicity (CASKI) 12.7% [at 11.6 µM] | activity change, negative = cytotoxicity (Es-2) -10.8% [at 11.6 µM] | activity change, negative = cytotoxicity (HeLa) 5.18% [at 11.6 µM] | activity change, negative = cytotoxicity (Hek293T) 6.67% [at 11.6 µM] | activity change, negative = cytotoxicity (JEG-3) -0.21% [at 11.6 µM] | activity change, negative = cytotoxicity (OV90) 9.77% [at 11.6 µM]
